Results from PubChem BioAssay (NCATS).
Results filed as inconclusive are left out. The source made the active and inactive calls. Unless noted, calls follow the shape of the dose curve; as a rule, active = well fitted curve in the direction sought with a large enough effect; inconclusive = small, poorly fitted or top-dose-only effect, or another doubt; inactive = no such curve, though single readings can be large; an effect the other way counts as inactive or inconclusive.

Assays:
[1] = Cytotoxicity counterscreen for NFkB agonists and antagonists (AID 624476);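 also: cells exposed to compound for 48 hours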; also: potency is read from the fitted curve at half-maximal effect
[2] = qHTS Assay for Identification of Small Molecule Agonists for NFkB Signaling Pathway. (AID 624478);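 also: compounds tested together with TNF alpha at its EC50 of 10 pM; 0% is about no effect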
How it was run: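 Cells carrying an NFkB response element-driven beta-lactamase gene are co-treated with compound and 10 pM TNF alpha for 5 h, and reporter activity is then read as 460 and 530 nm fluorescence.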

[3] = qHTS Assay for Identification of Small Molecule Antagonists for NFkB Signaling Pathway. (AID 624479; calls by dose curve;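 also: pathway stimulated with TNF alpha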; also: potency is read from the fitted curve at half-maximal effect)
[4] = Cell Proliferation Assay against the TMD8 Cell Line (AID 651645); settings: TMD8 DLBCL cell line proliferation/viability; at 46.1 µM (top of the series);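 also: cells exposed to compound for 48 h before reading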
How it was run: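 Luminescent ATP read-out (CellTiter-Glo, 15 min RT) after 48 h compound exposure of log-growing TMD8 cells at 37C; percent activity scaled between DMSO as 100% and 9.2 uM bortezomib final as 0%.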

[5] = Cell Proliferation Assay against the HBL1 Cell Line (AID 651646); settings: HBL1 DLBCL cells; at 46.1 µM (top of the series);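 also: cells exposed to compound for 48 h before reading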
How it was run: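 HBL1 ABC DLBCL cells, 500/well in RPMI with 5% FBS, treated for 48 h at 37C. Viability read by CellTiter-Glo luminescence, normalized to DMSO as 100% and 9.2 uM bortezomib as 0%.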

[6] = Cell Proliferation Assay against the TMD8 Cell Line (Caspase readout at 16 hrs) (AID 651712); also: potency is read from the fitted curve at half-maximal effect
How it was run: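 TMD8 cells in RPMI with 5% FBS were treated with compound for 16 h at 37 C, then caspase 3/7 activation was read by Caspase-Glo luminescence. Percent activity was scaled to DMSO (0%) and 9.2 uM bortezomib final (100%).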

[7] = Cell Proliferation Assay against the TMD8 Cell Line (Caspase readout at 8 hrs) (AID 651713); also: potency is read from the fitted curve at half-maximal effect
How it was run: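 Percent activity derived from Caspase-Glo signal, DMSO set to 0% and bortezomib (9.2 uM final) to 100%. TMD8 cells were exposed to compound for 8 h in RPMI with 5% FBS.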

| Compound | Potency [1] | outcome [2] | Potency [3] | viability (% of control) [4] | viability, percent of control [5] | Potency [6] | Potency [7] |
| --- | --- | --- | --- | --- | --- | --- | --- |
| C#Cc1cccc(Nc2ncnc3cc(OC)c(OCCCCCCC(=O)NO)cc23)c1 | 2.64 µM (active) | inactive | 16.8 µM (active) | -0.46% | 1.91% | 0.148 µM (active) |  |
| O=C(C=Cc1cccnc1)NCCCCC1CCN(C(=O)c2ccccc2)CC1 | inactive | inactive | inactive | 7.31% | 53.4% | inactive | inactive |
| CCC[C@H](NC(=O)C(C#N)=Cc1cccc(Br)n1)c1ccccc1 | 2.96 µM (active) | inactive | 2.11 µM (active) | 3.01% | 2.62% |  | 1.87 µM (active) |
| COc1ccc(CC2SC(=O)NC2=O)cc1C(=O)NCc1ccc(C(F)(F)F)cc1 (stereo unspecified) | inactive | inactive | inactive | 71.9% | 66% |  | inactive |
| Cc1ccc(-c2ncn(-c3ccc(Nc4nccc(-c5cccc(N6CCOCC6)c5)n4)cc3)n2)cn1 | 0.935 µM (active) | inactive | 0.237 µM (active) | 0.9% | 0.21% | 0.0105 µM (active) |  |
| NC(=O)Nc1cc(-c2cccc(F)c2)sc1C(=O)N[C@H]1CCCNC1 | 1.32 µM (active) | inactive | 14.9 µM (active) | 5.07% | 19.6% | 0.0418 µM (active) |  |
| CC(C)(C)c1cnc(CSc2cnc(NC(=O)C3CCNCC3)s2)o1 | 0.166 µM (active) | inactive | 0.0473 µM (active) | 3.42% | 36.4% |  | 0.0935 µM (active) |
| Nc1ccccc1NC(=O)c1ccc(CNc2nccc(-c3cccnc3)n2)cc1 | 14.8 µM (active) | inactive | 0.15 µM (active) | 2.31% | 4.64% | 20.9 µM (active) | inactive |
| Nc1nc(-c2nn(Cc3ccccc3F)c3ncccc23)nc(N)c1N1CCOCC1 | inactive | inactive | inactive |  |  | inactive | inactive |
| O=C(C=Cc1c(C(=O)O)[nH]c2cc(Cl)cc(Cl)c12)Nc1ccccc1 | inactive | inactive | inactive |  | 112% | inactive | inactive |
| C[C@@H]1CN(CC(=O)Nc2ccc3c(c2)Cc2cccc(-c4cc(=O)cc(N5CCOCC5)o4)c2S3)C[C@H](C)O1 | inactive | inactive | inactive |  | 56.7% |  | 23.5 µM (active) |
| CCN1CCN(Cc2ccc(-c3cc4c(N[C@H](C)c5ccccc5)ncnc4[nH]3)cc2)CC1 | 33.2 µM (active) | inactive | 16.8 µM (active) |  | 1.9% | 16.6 µM (active) |  |
| CCN1CCN(CC(=O)Nc2ccc(-c3cccc4c(=O)cc(N5CCOCC5)oc34)c3sc4ccccc4c23)CC1 | 5.9 µM (active) | inactive | 13.3 µM (active) |  | 0.638% | 0.469 µM (active) | 20.9 µM (active) |
| CC(C)(O)CCc1ccc(OCc2cc(-c3cccc(OC(F)F)c3)c3ncccc3c2)cc1 | inactive | inactive | 23.7 µM (active) |  | 7.17% |  | inactive |
| CC(C)C[C@H](NC(=O)CNC(=O)c1cc(Cl)ccc1Cl)B(O)O | 0.0743 µM (active) | inactive | 0.0084 µM (active) |  | 5.36% |  |  |
| COc1cc2ncn(-c3cc(OCc4ccccc4C(F)(F)F)c(C(N)=O)s3)c2cc1OC | inactive | inactive | inactive |  | 41.7% |  | inactive |
| CC[C@@H]1C(=O)N(C)c2cnc(Nc3ccc(C(=O)NC4CCC(N5CCN(CC6CC6)CC5)CC4)cc3OC)nc2N1C(C)C (stereo partly specified) | 13.2 µM (active) | inactive | 5.3 µM (active) |  | 4.22% |  | 26.4 µM (active) |
| CC1(C)CCC(c2ccc(Cl)cc2)=C(CN2CCN(c3ccc(C(=O)NS(=O)(=O)c4ccc(N[C@H](CCN5CCOCC5)CSc5ccccc5)c(S(=O)(=O)C(F)(F)F)c4)cc3)CC2)C1 | 4.18 µM (active) | inactive | 14.9 µM (active) |  | 3.35% |  | 29.6 µM (active) |
| CN1CC[C@@H](c2c(O)cc(O)c3c(=O)cc(-c4ccccc4Cl)oc23)[C@@H](O)C1 | 0.132 µM (active) | inactive | 0.0149 µM (active) | -0.0054% | 41.8% |  | 0.0743 µM (active) |
| CC(C)c1ccc(Cn2ccc3c4c(N)nc(NC5CC5)nc4ccc32)cc1 | 9.35 µM (active) | inactive | 16.8 µM (active) | 1.25% | 1.62% |  | 6.62 µM (active) |
| CC(=O)OCCN1C(=O)c2c(C)nc3ccc(S(=O)(=O)N4CCOCC4)cc3c2C1=O | inactive | inactive | inactive |  | 105% | inactive | inactive |
| COc1ccc2c(c1)CC[C@@H](CN(C)CC(=O)O)[C@H]2c1ccccc1 | inactive | inactive | inactive |  | 98.5% | inactive | inactive |
| Cc1ccc(C(=O)Nc2cccc(C(F)(F)F)c2)cc1-c1ccc2nc(NCCN3CCOCC3)ncc2c1 | 20.9 µM (active) | inactive | 4.73 µM (active) | 0.164% | 0.88% |  | 20.9 µM (active) |
